DRD3 antagonist: qHTS of D3 Dopamine Receptor Antagonist: qHTS. max response, negative = inhibition, %. AID 652054, 2013. 360,000 compounds, 2.5% hits. D3R cells, DiscoveRx beta-arrestin luminescence, antagonist mode; stronger effect = lower value; in the data active means max response below about -50%; further: on the % scale 0 is the no-effect control and ±100 the full control effect
Target sequence (P35462 whole entry, looked up): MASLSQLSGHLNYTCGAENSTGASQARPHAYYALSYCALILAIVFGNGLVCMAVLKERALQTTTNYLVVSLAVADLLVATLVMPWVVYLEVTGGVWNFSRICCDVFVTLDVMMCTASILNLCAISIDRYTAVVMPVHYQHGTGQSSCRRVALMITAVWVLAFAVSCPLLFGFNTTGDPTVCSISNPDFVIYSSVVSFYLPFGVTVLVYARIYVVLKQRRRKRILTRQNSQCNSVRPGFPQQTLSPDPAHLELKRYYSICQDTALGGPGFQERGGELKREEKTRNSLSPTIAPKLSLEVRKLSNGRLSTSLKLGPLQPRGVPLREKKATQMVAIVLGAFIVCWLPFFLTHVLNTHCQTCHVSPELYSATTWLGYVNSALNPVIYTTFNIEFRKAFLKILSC
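Cells expressing the human receptor were seeded at 1500 cells/well, incubated overnight at 37 degrees C in 5% CO2, then exposed to library compounds with dopamine controls for 90 minutes at 37 degrees C before luminescent detection.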
D1 antagonist: Antagonist of Human D 1 Dopamine Receptor: qHTS | AID 504652, 2011 | D(1A) dopamine receptor (Homo sapiens), P21728 | 360,000 compounds, 3.2% hits | activity change, negative = inhibition, % at 10 µM | HEK293 TREx D1 cells, calcium flux, dopamine EC80; stronger effect = lower value; in the data active means activity change below about -30%; further: on the % scale 0 is the no-effect control and ±100 the full control effect
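Kinetic fluorescence of a calcium dye serves as the read-out. D1-expressing Hek293 Trex cells, induced overnight at 30 C, are exposed to compound for 180 s before an EC80 dopamine addition, then read 180 s further.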
DRD3 agonist: qHTS of D3 Dopamine Receptor Agonist: qHTS | 410,000 compounds, 0.58% hits | AID 652048, 2013 | max activation, % | D(3) dopamine receptor (Homo sapiens), P35462 | D3R DiscoveRx beta-arrestin cells, luminescence, 90 min; in the data active means max activation above about 30%; further: 0% is about no effect
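Cells at 1500/well, incubated overnight, then treated with pinned compounds (dopamine as control) for 90 min at 37 degrees C. DiscoveRx reagent added for 30 - 60 minutes at room temperature; luminescence read.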
D1 ag: Allosteric Agonists of the Human D1 Dopamine Receptor: qHTS; HEK293 T-REx D1 cells, calcium flux, agonist mode; activation, % at 2 µM; 360,000 compounds, 1% hits; AID 504660, 2011; in the data active means activation above about 30%; further: 0% is about no effect
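Tetracycline-induced HEK293 TREx D1 cells, force-coupled to calcium signalling, were dye-loaded with a no-wash calcium kit. Compound was pin-added after a 10 s baseline. Fluorescence was read kinetically at 1 cycle/s for 180 s, with calcium rises flagged as agonism.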
D1 potentiator: Potentiators of Human D1 Dopamine Receptor: qHTS; D(1A) dopamine receptor (Homo sapiens), P21728; HEK293 TREx D1 cells, calcium flux, dopamine EC20 potentiation; potentiation, % at 10 µM; 360,000 compounds, 0.036% hits; AID 504651, 2011; in the data active means potentiation above about 30%; further: 0% is about no effect
The depositor's hits bear a star. Only some compounds are listed: those with a hit (about 6% of all), similar ones and a draw of the others.

NC(=O)N=Nc1c2[nH]c3ccccc3nc-2c2ccccc12 was read as DRD3 antagonist 73, D1 antagonist -8, DRD3 agonist 11, D1 ag -1 and D1 potentiator -6.
`Oc1ccc(CN2CCN(Cc3ccccc3)CC2)c2cccnc12` gave DRD3 antagonist -58*, D1 antagonist 10, DRD3 agonist -16, D1 ag 2 and D1 potentiator 1.
For COc1ccc(CCN(C)C2CCCN(S(=O)(=O)c3ccc(C)cc3)C2)cc1OC (centres undefined) the results were DRD3 antagonist -7, D1 antagonist -37*, DRD3 agonist -13, D1 ag -3 and D1 potentiator -9.
For O=c1cc(O)sc2ccccc12 the results were DRD3 antagonist 55, D1 antagonist -22, DRD3 agonist 11, D1 ag 40* and D1 potentiator -8.
Screening Cc1ccc(OCC(O)CN2CCN(c3ccccn3)CC2)c(C)c1 (centres undefined) returned DRD3 antagonist -26, D1 antagonist 0, DRD3 agonist 45*, D1 ag 6 and D1 potentiator -5.
For CC1=NN(C(N)=S)C(=O)C1N=Nc1ccccc1C (centres undefined) the results were DRD3 antagonist -89*, D1 antagonist -2, DRD3 agonist 7, D1 ag -1 and D1 potentiator -2.
COc1cc(/C=C/C(=O)OCC(=O)Nc2ccc([N+](=O)[O-])cc2)ccc1O was read as DRD3 antagonist -11, D1 antagonist -14, DRD3 agonist 5, D1 ag 31* and D1 potentiator -1.
Screening Oc1[nH]c(=S)sc1/C=C1\C(c2ccccc2)=Nc2ccccc21 returned DRD3 antagonist inconclusive, D1 antagonist 0, DRD3 agonist -2, D1 ag 38* and D1 potentiator -7.
`Cc1ccc(N2CCN(Cc3nnc(-c4ccc5c(c4)OCO5)o3)CC2)c(C)c1` gave D1 antagonist -30*, DRD3 agonist 4, D1 ag 3 and D1 potentiator 0.
For Cc1c(NS(=O)(=O)c2ccc(Cl)c(C(=O)OCC(=O)NCc3ccco3)c2)c(=O)n(-c2ccccc2)n1C the results were DRD3 antagonist 9, D1 antagonist 23, DRD3 agonist 3, D1 ag 10 and D1 potentiator -9.
`CCN1CCN(c2cc(=O)n(Cc3ccc(F)cc3)c(=O)[nH]2)CC1` gave DRD3 antagonist -12, D1 antagonist 16, DRD3 agonist 3, D1 ag 1 and D1 potentiator -4.
Screening O=c1c(/C=C(\O)c2ccc(F)cc2)nc2ccccc2n1-c1ccccc1 returned DRD3 antagonist 0, D1 antagonist 5, DRD3 agonist 11, D1 ag 159* and D1 potentiator 8.
For CCOC(=O)c1c(C)oc2ccc(O)c(CN(C)C)c12 the results were DRD3 antagonist -23, D1 antagonist 4, DRD3 agonist -1, D1 ag 4 and D1 potentiator -2.
COc1ccc(-c2nc(-c3ccc(NC(=O)c4ccc(Br)o4)cc3)no2)cc1OC was read as DRD3 antagonist 61, D1 antagonist 5, DRD3 agonist 38*, D1 ag 5 and D1 potentiator -6.
Screening CNCCCCOc1ccc(C(C)(C)C)cc1Cl returned DRD3 antagonist -50*, D1 antagonist 10, DRD3 agonist -17, D1 ag 27 and D1 potentiator 0.
Screening CCOc1ccc(C(=O)Nc2cccc(OCc3cc(=O)n4ccccc4n3)c2)cc1 returned D1 antagonist -17, DRD3 agonist -12, D1 ag -2 and D1 potentiator -3.
For C=COCCNC(=O)Nc1ccc(Cl)c(Cl)c1 the results were DRD3 antagonist -4, D1 antagonist -57*, DRD3 agonist 4, D1 ag 47* and D1 potentiator -2.
`COc1ccc(-c2ccc(C)cc2)cc1[C@H]1[C@H]2C=CC[C@@H](C)[C@@H]2C(=O)N1Cc1ccccc1` gave DRD3 antagonist -11, D1 antagonist 1, DRD3 agonist -37, D1 ag 2 and D1 potentiator 2.
For CC1(NC(=O)c2cccc(S(=O)(=O)N3CCCc4ccccc43)c2)CCS(=O)(=O)C1 (centres undefined) the results were DRD3 antagonist 22, D1 antagonist -83*, DRD3 agonist -5, D1 ag 1 and D1 potentiator 3.
`CCc1ccccc1NC(=S)NC1CC2CCCC(C1)N2Cc1cccs1` (centres undefined) gave DRD3 antagonist -76*, D1 antagonist 3, DRD3 agonist -35, D1 ag 4 and D1 potentiator -7.
Screening CCCN(Cc1ccccc1)C(=S)Nc1cccc(C(F)(F)F)c1 returned DRD3 antagonist -3, D1 antagonist -32*, DRD3 agonist -4, D1 ag 4 and D1 potentiator 6.
`Oc1ccc(/C=C/c2ccc3ccccc3n2)cc1` gave DRD3 antagonist 5, D1 antagonist 9, DRD3 agonist -1, D1 ag 2 and D1 potentiator -5.
Cc1ccc(-c2cn3nc(-c4ccccc4)c(-c4ccccc4)nc3n2)cc1 was read as DRD3 antagonist 5, D1 antagonist 0, DRD3 agonist -5, D1 ag 43* and D1 potentiator 5.
For CCCCn1c2nc3ccccc3nc2c2c(=O)n(-c3ccccc3)cnc21 the results were DRD3 antagonist -7, D1 antagonist 11, DRD3 agonist -8, D1 ag 2 and D1 potentiator -13.
Screening Cc1ccc(-c2cnc(NCc3c(F)cccc3Cl)n2C)cc1 returned D1 antagonist 14, DRD3 agonist -10, D1 ag -1 and D1 potentiator -5.
For COc1cccc(CNC(=O)Cn2c(SCC(=O)Nc3ccc(C)c(C)c3)nc3ccccc32)c1 the results were D1 antagonist -5, DRD3 agonist 1, D1 ag 2 and D1 potentiator 0.
For Clc1ccc(SCCCCN2CCNCC2)cc1 the results were DRD3 antagonist -2, D1 antagonist -45*, DRD3 agonist -4, D1 ag 120* and D1 potentiator -4.
`C[C@H]1Cn2cnc(C(=O)NCc3ccc(CNC(=O)OC(C)(C)C)cc3)c2C(=O)N1` gave DRD3 antagonist 3 and DRD3 agonist 0.
O=C(Nc1cc(Cl)ccc1Cl)c1cc(S(=O)(=O)N2CCc3ccccc3C2)ccc1F was read as D1 antagonist -17, DRD3 agonist -2, D1 ag -1 and D1 potentiator -4.

High-throughput results: PubChem, National Center for Advancing Translational Sciences (NCATS)
